This is part of a sample that, as a whole, favours compounds with a hit. Of some 83,000 tested, about 20% had one in any assay.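 Results are percent growth after 48 hours of single-concentration exposure. 100 means growth as in untreated cells, lower positive values show inhibition; negative values down to -100 show cell death.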 Values without a mark were called inactive. The source made the active and inactive calls. How the source made its calls: active means growth percent below 10; inactive means the rest.

For this assay, the system named is MDA-MB-468 breast. As to the kind of experiment: NCI-60 one-dose screen, 48 h (100 = growth as untreated, 0 = no growth, -100 = all killed). The note with it: 10 µM unless noted.

As for `N#CC(C#N)=Cc1cc2ccccc2nc1Oc1ccc(C(F)(F)F)cc1`, the growth is 86.1%. For `N=c1c2c(-c3ccccc3)c(-c3ccccc3)oc2ncn1NC(=O)c1cccnc1`, the growth was 105%. For the molecule `O=[N+]([O-])c1ccc(CO)cc1`, the growth is 0.448% (active). Regarding `O=C1NN(C(=O)c2ccc(Cl)cc2)C(c2ccccc2)=N/C1=C\c1ccc(F)cc1`, the growth is 67.9%.

For `O=C1[C@H]2Cc3c([nH]c4ccccc34)[C@@H](c3ccc(Br)cc3)N2C(=O)CN1C1CCN(CC2CCCCC2)CC1`, the growth was -84.6% (active). Take `Brc1ccc(Br)nn1`: the growth was -85.5% (active).

With `C=C1C(=O)O[C@H]2[C@H]1CC/C(COC(=O)/C=C/C(=O)OC/C1=C/CC[C@@]3(C)O[C@H]3[C@H]3OC(=O)C(=C)[C@@H]3CC1)=C\CC[C@@]1(C)O[C@@H]21`, the growth was -5.97% (active). In the case of `O=C(NCCCCCCCNC(=O)OCc1ccc2c(Cl)cc(Cl)c(O)c2n1)OCc1ccc2c(Cl)cc(Cl)c(O)c2n1`, the growth is -57.3% (active). As for `Cn1cc(C(=O)c2nc(-c3c[nH]c4ccc(F)cc34)no2)c2cc(F)ccc21`, the growth was 107%. Turning to `O=[N+]([O-])c1c(F)cccc1Nc1cccc(F)c1`, the growth was 127%.

`O=C1NC(=O)C2(CCCC2C(=O)O)N1` (centres undefined): the growth is 107%. As to `C(CCCC1=NCCO1)CCCC1=NCCO1`, the growth is 95%. With `CCOC(=O)c1cc(C)[nH]c(=O)c1C#N`, the growth was 97.3%. Regarding `CCCCCCCC(=O)OCC/C=C/C1OC1C1OC(=O)/C=C\C=C\C(=O)N(C(C)=O)C(=O)/C=C(/C)CCC2OC2C1OC(=O)NC(C)=O` (centres undefined), the growth is -3.75% (active).

For the molecule `CCn1cc(C2NC(=O)c3ccccc3N2)c2cccc(C)c21` (centres undefined), the growth was 17.9%. For `NC(=O)c1cccc(-n2ccc3cc(NC(=O)Nc4ccc(Cl)c(C(F)(F)F)c4)ccc32)n1`, the growth is 47%.

As for `Clc1ccc2c(OCCCN3CCOCC3)c3oc4ccccc4c3nc2c1`, the growth was 21.1%.

In the case of `Fc1cccc(F)c1C#Cc1ccc2cccnc2c1`, the growth is 36.5%. On to `Cc1c(F)cc(C(N)=O)cc1NCC(=O)Nc1ccc([N+](=O)[O-])cc1`, for which the growth was 92.4%. The value for `C/C(=N\NC(N)=S)c1nnn(-c2ccc([N+](=O)[O-])cc2)c1C` was 89.3%. For `CC1=CCc2ccccc21`, the growth is 115%. On to `CC(C)NC(=O)c1cc(-c2ccc(NC(=O)Nc3ccc(N4CCOCC4)c(C(F)(F)F)c3)cc2)nc2cccnc12`, for which the growth was 92.1%.

As for `COc1ccc2c(c1)c(=O)oc1c(C)c(OCC(C)=O)ccc12`, the growth is 88.5%. With `COC(=O)CC(=O)C(=O)OC`, the growth is 95.3%. In the case of `O=c1ccc2cc3ccccc3cc2[nH]1`, the growth is 99%. The value for `N#CSCC1CC(O)(c2ccccc2)CC(c2ccc(Cl)cc2)O1` (centres undefined) was 47.3%; that for `O=C(Nc1ccccc1Cl)c1c[nH]c(=O)c(-c2ccc(N3CCCOC4(CC4)C3)cc2)c1` was 9.39% (active); that for `NC(=O)c1c(NC(=O)c2ccccn2)sc2c1CCC(=O)C2` was 6.36% (active). Regarding `CCNC(=O)N1CCc2c(Cl)c3c(c(OC)c2[C@@H]1[C@H]1OCc2c1ccc(OC)c2OC)OCCO3`, the growth is -8.07% (active). As for `Cn1cc(-c2[nH]c3cc(NC(=O)[C@H](N)C4CCCCC4)cc4c3c2C=NNC4=O)cn1`, the growth was -83.3% (active). The value for `C=C1C(=O)O[C@H]2[C@H]1CC/C(COC(=O)CSCCSCC(=O)OC/C1=C/CC[C@@]3(C)O[C@H]3[C@H]3OC(=O)C(=C)[C@@H]3CC1)=C\CC[C@@]1(C)O[C@@H]21` was -44.7% (active). Regarding `Brc1ccc(-c2nnc3c4[nH]ccc4ncn23)cc1`, the growth is 104%.

As for `O=c1c2cc(Br)cc(Br)c2nc(-c2ccc(Cl)cc2)n1/N=C\c1ccccc1F`, the growth was 79.1%.

`Clc1ccc(CN2COc3c(ccc4cccnc34)C2)cc1Cl`: the growth is -71.9% (active). Take `C=CCn1c(=O)c2cnc(Nc3ccc(N4CCN(C)CC4)cc3)nc2n1-c1cccc(C(C)(C)O)n1`: the growth was -0.604% (active). On to `CN(C)CCN1C(=O)c2ccc3c4c(ccc(c24)C1=O)C(=O)N(CCN=C=S)C3=O`, for which the growth was -88.8% (active). Consider `Cn1c(=O)cc(NC(=O)CN2CCN(c3cc4c(cc3F)c(=O)c(C(=O)O)cn4C3CC3)CC2)[nH]c1=O`, for which the growth was 92.6%. For the molecule `NS(=O)(=O)c1ccc(NC2=C(Cl)C(=O)c3ccccc3C2=O)cc1`, the growth is -67% (active). As for `O=C1C=C(Nc2ccc([N+](=O)[O-])cc2)c2ccccc2C1=O`, the growth is 41.1%.

Source of the values: PubChem BioAssay (NCI).
